Source: PubChem BioAssay (NCATS)
Several values for one entry are separate records, joined by “and”; a condition that tells them apart may be missing. Equal entries are not always repeated. Results filed as inconclusive are left out. Activity calls are given as the source filed them. Unless noted, calls come from the whole dose curve; as a rule, active = well fitted curve in the direction sought with a large enough effect; inconclusive = small, poorly fitted or top-dose-only effect, or another doubt; inactive = no such curve, though single readings can be large; an effect the other way counts as inactive or inconclusive.

How the values were obtained:
JEG-3 = test: Primary qHTS to identify gynecologic anti-cancer compounds using libraries of approved drugs and bioactive compounds (AID 1345084); conditions: Gynecologic cancer cell panel viability, ATPlite luminescence, 48 h; series mostly up to 57.5 µM; note: % is set by controls: 0 for no effect and ±100 for the full control effect; nearly all actives have a fitted effect of over 55% in size
Method in brief: (§1)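 Five-concentration response, 48 h; readout is ATP-driven luciferase luminescence.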

OV90 = test: as above; conditions: Gynecologic cancer cell panel viability, ATPlite luminescence, 48 h; series mostly up to 57.5 µM
Method in brief: as §1

PA-1 = test: as above; conditions: Gynecologic cancer cell panel viability, ATPlite luminescence, 48 h; series mostly up to 57.5 µM
Method in brief: as §1

SKOV3 = test: as above; conditions: Gynecologic cancer cell panel viability, ATPlite luminescence, 48 h; series mostly up to 57.5 µM
Method in brief: as §1

Tov-21-G = test: as above; conditions: Gynecologic cancer cell panel viability, ATPlite luminescence, 48 h; series mostly up to 57.5 µM
Method in brief: as §1

Tov112D = test: as above; conditions: Gynecologic cancer cell panel viability, ATPlite luminescence, 48 h; series mostly up to 57.5 µM
Method in brief: as §1

[1] = Drug repurposing screens with cells derived from glioblastoma tumor samples (AID 1345199); conditions: GBM patient neurospheres viability, ATP luminescence, 48 h; note: nearly all actives have a fitted effect of over 40% in size; note: potency is the fitted concentration of half-maximal effect; for activity, negative = cell killing: % is set by controls: 0 for no effect and ±100 for the full control effect
Method in brief: (§2)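 Four patient lines of CD133+ GBM neurospheres were screened at several concentrations; hits were retested in those lines plus three slower-growing GBM lines, using 48-hour treatment and ATP-based viability.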

astro = test: as above; conditions: viability, ATP luminescence, 48 h; series mostly up to 45.9 µM
Method in brief: as §2

[2] = target: Nuclear receptor subfamily 1 group I member 2 (Rattus norvegicus) (UniProt Q9R1A7); test: qHTS assay for small molecule activators of the rat pregnane X receptor (rPXR) signaling pathway (AID 651751; call rule not given here; note: 0% is about no effect); conditions: rPXR reporter cells, luciferase (One-Glo), 24 h
Nuclear receptor subfamily 1 group I member 2 (Rattus norvegicus), sequence (Q9R1A7 whole entry, looked up): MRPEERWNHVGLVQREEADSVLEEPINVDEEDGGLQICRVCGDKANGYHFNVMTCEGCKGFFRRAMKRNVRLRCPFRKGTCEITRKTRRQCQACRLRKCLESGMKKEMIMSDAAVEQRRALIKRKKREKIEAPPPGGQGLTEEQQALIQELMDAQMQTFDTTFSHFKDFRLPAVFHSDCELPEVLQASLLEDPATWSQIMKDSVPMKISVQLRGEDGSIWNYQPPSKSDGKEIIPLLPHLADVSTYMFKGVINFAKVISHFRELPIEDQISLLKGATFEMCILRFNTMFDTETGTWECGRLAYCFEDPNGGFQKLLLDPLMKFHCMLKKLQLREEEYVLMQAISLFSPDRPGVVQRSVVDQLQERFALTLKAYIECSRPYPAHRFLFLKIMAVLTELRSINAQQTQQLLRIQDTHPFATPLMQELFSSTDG

[3] = qHTS assay for small molecule activators of the human pregnane X receptor (PXR) signaling pathway (AID 720659; call rule not given here; note: 0% is about no effect)
[4] = qHTS assay to identify inhibitors of the type 1 interferon - major histocompatibility complex class I in skeletal muscle: Counter screen cell viability and HiBit confirmation (AID 1347412); conditions: iHSKM muscle cells + IFN-b, HiBiT or CellTiter-Glo, 24 h; Viability; at 45.9 µM (top of the series); note: % is set by controls: 0 for no effect and ±100 for the full control effect; nearly all actives have a fitted effect of over 60% in size
Method in brief: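 Human myoblast knock-in line, 4.0 ng/ml IFN-beta stimulation, 24 h compound treatment. Endpoints: HiBiT lytic luminescence (HLA-B level) and CellTiter Glo (ATP). Dosing 12 concentrations, 3-fold steps, 46 uM highest final.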

[5] = at 20 µM (top of the series), tumour line C
[6] = at 21.2 µM (top of the series), tumour line B
[7] = at 21.2 µM (top of the series), tumour line D
[8] = at 21.3 µM (top of the series), tumour line A
[9] = at 45.9 µM (top of the series), tumour line B
[10] = at 45.9 µM (top of the series), tumour line D
[11] = at 46 µM (top of the series), tumour line A
[12] = at 46.1 µM (top of the series), tumour line C

CC(C)(Oc1ccc(CCNC(=O)c2ccc(Cl)cc2)cc1)C(=O)O
inactive: Potency (JEG-3) | Potency (OV90) | Potency (PA-1) | Potency (SKOV3) | Potency (Tov-21-G) | Potency (Tov112D) | activity, negative = cell killing [1, 5] 15.6% | activity, negative = cell killing [1, 6] -6.51% | activity, negative = cell killing [1, 7] 0.604% | activity, negative = cell killing [1, 8] -25.9% | Potency (astro) | max response [2] -5.47%

CC[N+](C)(C)c1cccc(O)c1
inactive: Potency (JEG-3) | Potency (OV90) | Potency (PA-1) | Potency (SKOV3) | Potency (Tov-21-G) | Potency (Tov112D) | activity, negative = cell killing [1, 5] -0.675% | activity, negative = cell killing [1, 6] -16.9% | activity, negative = cell killing [1, 7] -14.7% | activity, negative = cell killing [1, 8] -22.7% | Potency (astro)

Cc1ccc(S(=O)(=O)NC(=O)NN2CCCCCC2)cc1
inactive: Potency (JEG-3) | Potency (OV90) | Potency (PA-1) | Potency (SKOV3) | Potency (Tov-21-G) | Potency (Tov112D) | activity, negative = cell killing [1, 9] 5.62% | activity, negative = cell killing [1, 10] 15.6% | activity, negative = cell killing [1, 11] -3.14% | activity, negative = cell killing [1, 12] -5.87% | Potency (astro) | max response [2] 0.57%

CCO/C([O-])=N/c1c[n+](N2CCOCC2)no1
inactive: Potency (JEG-3) | Potency (OV90) | Potency (PA-1) | Potency (SKOV3) | Potency (Tov-21-G) | Potency (Tov112D) | activity, negative = cell killing [1, 5] -6.76% | activity, negative = cell killing [1, 6] -3.07% | activity, negative = cell killing [1, 7] -1.62% | activity, negative = cell killing [1, 8] -22.7% | Potency (astro)

CC(C)NCC(O)c1cc(O)cc(O)c1 (stereo not given)
inactive: Potency (JEG-3) | Potency (OV90) | Potency (PA-1) | Potency (SKOV3) | Potency (Tov-21-G) | Potency (Tov112D) | activity, negative = cell killing [1, 9] -18.9% | activity, negative = cell killing [1, 10] 17.6% | activity, negative = cell killing [1, 12] -22.7% | Potency (astro)

CCCCNC(=O)NS(=O)(=O)c1ccc(C)cc1
inactive: Potency (JEG-3) | Potency (OV90) | Potency (PA-1) | Potency (SKOV3) | Potency (Tov-21-G) | Potency (Tov112D) | activity, negative = cell killing [1, 9] -7.32% | activity, negative = cell killing [1, 10] -11.9% | activity, negative = cell killing [1, 11] -4.33% | activity, negative = cell killing [1, 12] 8.27% | Potency (astro) | max response [2] -1.54% and 0.831% | outcome [3]

CCCN1C[C@H](CSC)C[C@@H]2c3cccc4[nH]cc(c34)C[C@H]21
inactive: Potency (JEG-3) | Potency (OV90) | Potency (PA-1) | Potency (SKOV3) | Potency (Tov-21-G) | Potency (Tov112D) | activity, negative = cell killing [1, 9] -27.2% | activity, negative = cell killing [1, 12] 15.8% | Potency (astro)
active: Potency ([1]; tumour line A) 7.94 µM

CN1C(=O)CC[C@H]1c1cccnc1
inactive: Potency (JEG-3) | Potency (OV90) | Potency (PA-1) | Potency (SKOV3) | Potency (Tov-21-G) | Potency (Tov112D) | activity, negative = cell killing [1, 9] -1.32% | activity, negative = cell killing [1, 10] -18.5% | activity, negative = cell killing [1, 11] -11.4% | activity, negative = cell killing [1, 12] -34.2% | Potency (astro)

CC(C)[N+](C)(CCOC(=O)C1c2ccccc2Oc2ccccc21)C(C)C
inactive: Potency (JEG-3) | Potency (OV90) | Potency (PA-1) | Potency (SKOV3) | Potency (Tov-21-G) | Potency (Tov112D) | activity, negative = cell killing [1, 9] -4.27% | activity, negative = cell killing [1, 10] -14.8% | activity, negative = cell killing [1, 11] -16.6% | activity, negative = cell killing [1, 12] -11.5% | Potency (astro)

C[N+](C)(C)CCOC(=O)CCC(=O)OCC[N+](C)(C)C
inactive: Potency (JEG-3) | Potency (OV90) | Potency (PA-1) | Potency (SKOV3) | Potency (Tov-21-G) | Potency (Tov112D) | activity, negative = cell killing [1, 9] 5.74% | activity, negative = cell killing [1, 10] -9.68% | activity, negative = cell killing [1, 11] -19.2% | activity, negative = cell killing [1, 12] 9.88% | Potency (astro)

CN(C)C(=O)Oc1cccc([N+](C)(C)C)c1
inactive: Potency (JEG-3) | Potency (OV90) | Potency (PA-1) | Potency (SKOV3) | Potency (Tov-21-G) | Potency (Tov112D) | activity, negative = cell killing [1, 9] -0.104% | activity, negative = cell killing [1, 10] 10.8% | activity, negative = cell killing [1, 11] -24.8% | activity, negative = cell killing [1, 12] -4.3% | Potency (astro)

CCOC(=O)C1=C(C)NC(C)=C(C(=O)OC)C1c1cccc([N+](=O)[O-])c1 (stereo not given)
inactive: Potency (JEG-3) | Potency (OV90) | Potency (PA-1) | Potency (SKOV3) | Potency (Tov-21-G) | Potency (Tov112D) | activity, negative = cell killing [1, 9] 3.31% | activity, negative = cell killing [1, 10] -28.4% | activity, negative = cell killing [1, 12] -23.9% | Potency (astro)
active: Potency ([1]; tumour line A) 11.2 µM

CSc1ccc(C(=O)c2[nH]c(=O)[nH]c2C)cc1
inactive: Potency (JEG-3) | Potency (OV90) | Potency (PA-1) | Potency (SKOV3) | Potency (Tov-21-G) | Potency (Tov112D) | activity, negative = cell killing [1, 9] -10.8% | activity, negative = cell killing [1, 10] -20.6% | activity, negative = cell killing [1, 12] -21.1% | Potency (astro)

C[C@]12C=CC(=O)C=C1CC[C@H]1[C@@H]3C[C@@H](O)[C@](O)(C(=O)CO)[C@@]3(C)C[C@H](O)[C@@]12F
inactive: Potency (JEG-3) | Potency (OV90) | Potency (PA-1) | Potency (SKOV3) | Potency (Tov-21-G) | Potency (Tov112D) | activity, negative = cell killing [1, 9] -11.4% | activity, negative = cell killing [1, 10] -6.95% | activity, negative = cell killing [1, 11] -27.1% | activity, negative = cell killing [1, 12] 7.27% | Potency (astro) | activity change, negative = inhibition [4] 8.47% | max response [2] 3.64%

CCCN(CCC)C(=O)C(CCC(=O)O)NC(=O)c1ccccc1 (stereo not given)
inactive: Potency (JEG-3) | Potency (OV90) | Potency (PA-1) | Potency (SKOV3) | Potency (Tov-21-G) | Potency (Tov112D) | activity, negative = cell killing [1, 9] 1.78% | activity, negative = cell killing [1, 10] -1.59% | activity, negative = cell killing [1, 11] -28.4% | activity, negative = cell killing [1, 12] -13.4% | Potency (astro)

CN=C(NC#N)NCCSCc1nc[nH]c1C
inactive: Potency (JEG-3) | Potency (OV90) | Potency (PA-1) | Potency (SKOV3) | Potency (Tov-21-G) | Potency (Tov112D) | activity, negative = cell killing [1, 9] -8.34% | activity, negative = cell killing [1, 10] -15.2% | activity, negative = cell killing [1, 11] -11.7% | activity, negative = cell killing [1, 12] -4.17% | Potency (astro) | max response [2] 5.73%
